Reference: the supplement of paper PMC9694430

Columns and labels:
Experiment in all cases: thermal shift delta Tm vs DMSO control; higher = stronger stabilization (binding)
Details in all cases: 12.5 µM; protein concentration 2 µM
[1] = test system: LOC_OS01G01410-cb001
How it was run: (§1)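 The melting temperature shift given here is a triplicate mean, measured against protein that received only DMSO. Melting temperatures came from Boltzmann fits of differential scanning fluorimetry data on E. coli-expressed, purified rice kinase domain constructs. Each 19.5 μl well contained 2 μM kinase, 100 mM potassium phosphate pH 7.5, 150 mM NaCl, 10% glycerol, 5 × SYPRO Orange and compound in DMSO. Plates were scanned from 25°C to 95°C at 0.05°C/s.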

[2] = test system: LOC_OS01G02750-cb003
How it was run: as §1

[3] = test system: LOC_OS01G10900-cb004
How it was run: as §1

[4] = test system: LOC_OS01G13800-cb001
How it was run: as §1

[5] = test system: LOC_OS01G14860-cb001
How it was run: as §1

[6] = test system: LOC_OS01G21960-cb002
How it was run: as §1

[7] = test system: LOC_OS01G39600-cb002
How it was run: as §1

[8] = test system: LOC_OS01G48390-cb002
How it was run: as §1

[9] = test system: LOC_OS01G51400-cb002
How it was run: as §1

[10] = test system: T1, LOC_OS01G52050-cb004
T1 sequence (whole entry): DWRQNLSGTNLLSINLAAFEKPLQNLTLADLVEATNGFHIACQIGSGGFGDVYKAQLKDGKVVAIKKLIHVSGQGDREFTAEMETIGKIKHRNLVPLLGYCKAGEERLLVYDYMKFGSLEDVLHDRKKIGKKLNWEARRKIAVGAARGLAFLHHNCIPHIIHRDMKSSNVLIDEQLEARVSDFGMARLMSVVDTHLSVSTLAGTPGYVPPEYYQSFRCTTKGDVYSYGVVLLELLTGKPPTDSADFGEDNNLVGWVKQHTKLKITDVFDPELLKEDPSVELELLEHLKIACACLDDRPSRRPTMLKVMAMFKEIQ
How it was run: as §1

[11] = test system: LOC_OS01G57100-cb003
How it was run: as §1

[12] = test system: LOC_OS01G60330-cb001
How it was run: as §1

[13] = test system: LOC_OS01G60700-cb002
How it was run: as §1

[14] = test system: LOC_OS01G63280-cb003
How it was run: as §1

[15] = test system: LOC_OS01G67340-cb003
How it was run: as §1

[16] = test system: LOC_OS01G70970-cb002
How it was run: as §1

[17] = test system: LOC_OS02G07810-cb001
How it was run: as §1

[18] = test system: LOC_OS02G08530-cb003
How it was run: as §1

[19] = test system: LOC_OS02G14120-cb001
How it was run: as §1

[20] = test system: LOC_OS02G17970-cb001
How it was run: as §1

SMILES | thermal shift delta Tm [1] | thermal shift delta Tm [2] | thermal shift delta Tm [3] | thermal shift delta Tm [4] | thermal shift delta Tm [5] | thermal shift delta Tm [6] | thermal shift delta Tm [7] | thermal shift delta Tm [8] | thermal shift delta Tm [9] | thermal shift delta Tm [10] | thermal shift delta Tm [11] | thermal shift delta Tm [12] | thermal shift delta Tm [13] | thermal shift delta Tm [14] | thermal shift delta Tm [15] | thermal shift delta Tm [16] | thermal shift delta Tm [17] | thermal shift delta Tm [18] | thermal shift delta Tm [19] | thermal shift delta Tm [20]
CO[C@H]1CC[C@H](N2C(=O)CNc3ncc(-c4ccc(C(C)(C)O)nc4)nc32)CC1 | 0.1 °C | -0.2 °C | -0.9 °C | 0.15 °C | 0.82 °C | 1.01 °C | -1.7 °C | -0.27 °C | 0.12 °C | -1.81 °C | -0.57 °C | 0.72 °C | 0.21 °C | -0.43 °C | 0.09 °C | -0.05 °C | -0.1 °C | 0.65 °C | -1.04 °C | -0.48 °C
C[C@@H]1COCCN1c1cc(C2([S@](C)(=N)=O)CC2)nc(-c2cc[nH]c3nccc2-3)n1 | 0.28 °C | 0.13 °C | -0.04 °C | 0.31 °C | -0.19 °C | -0.02 °C | -0.99 °C | -0.04 °C | -0.01 °C | -0.09 °C | 0.97 °C | 0.61 °C | 0.22 °C | -0.13 °C | 0.47 °C | 0.14 °C | 0.56 °C | 0.49 °C | 0.92 °C | 0.47 °C
CC[C@@H](N)CNc1ccnc(-c2cc(-c3cnn(C)c3)ccc2O)n1 | 0.15 °C | 2.58 °C | 0.85 °C | -0.28 °C | 2.58 °C | 2.15 °C | -0.05 °C | 1.98 °C | 0.28 °C | 1.98 °C | 0.71 °C | 0.32 °C | -0.42 °C | 0.05 °C | 1.83 °C | 0.65 °C | -0.8 °C | 2.73 °C | 4.11 °C | 0.54 °C
CCCCOc1c(C(=O)c2c(F)cc(C)cc2F)c[nH]c2nncc1-2 | 1.01 °C | 0.64 °C | 1.09 °C | 0.41 °C | 2.54 °C | 1.36 °C | 0.07 °C | 0.94 °C | 0 °C | 0.38 °C | 0.94 °C | 0.86 °C | -0.01 °C | 0.42 °C | 1.31 °C | 0.23 °C | 0.81 °C | 0.56 °C | 1.75 °C | 0.7 °C
N#Cc1cccc(-c2c[nH]c3ncnc(N4CCOCC4)c23)c1 | 0.72 °C | 2.58 °C | 0.72 °C | 0.32 °C | 1.47 °C | 1 °C | 1.94 °C | 0.73 °C | 0.58 °C | 1.08 °C | 1.38 °C | 0.98 °C | 0.99 °C | 4.38 °C | 1.62 °C | 0.07 °C | 0.61 °C | 2.7 °C | 3.85 °C | 0.73 °C
Cc1ncc(-c2ccnc(Nc3ccc(S(C)(=O)=O)cc3)n2)n1C(C)C | 2.46 °C | 2.34 °C | 0.85 °C | 0.21 °C | 7.5 °C | 2.32 °C | 2.92 °C | 0.66 °C | 0.48 °C | 4.34 °C | 1.7 °C | 2.38 °C | 1.21 °C | 4.42 °C | 1.74 °C | 1.45 °C | 1.42 °C | 2.22 °C | 5.76 °C | 1.78 °C
Cc1ccc(F)c(NC(=O)Nc2ccc(-c3cccc4[nH]nc(N)c34)cc2)c1 [Linifanib (ABT-869)] | 3 °C | 3.87 °C | 1.34 °C | 0.36 °C | 2.29 °C | 1.08 °C | 2.02 °C | 4.44 °C | 0.54 °C | 6.66 °C | -0.27 °C | 4 °C | 2.06 °C | 4.52 °C | 2.81 °C | 1.72 °C | 1.34 °C | 3.05 °C | 4.49 °C | 0.94 °C
CNC(=O)c1ccccc1Nc1cc(Nc2ccc(N3CCOCC3)cc2OC)ncc1C(F)(F)F | 0.48 °C | 1.23 °C | 0.53 °C | 1.17 °C | 1.05 °C | 1.09 °C | 0.34 °C | 0.58 °C | 0.74 °C | 5.73 °C | 2.14 °C | 0.41 °C | 1.89 °C | 0.52 °C | 3.13 °C | 10.3 °C | 0.91 °C | 3.96 °C | 9.46 °C | 2.18 °C
Cn1cc(-c2ccc3nnc(Sc4ccc5ncccc5c4)n3n2)cn1 | 0.49 °C | 0.09 °C | 3.13 °C | -0.11 °C | -0.13 °C | 0.18 °C | 0.17 °C | 0.29 °C | 0.08 °C | 0.42 °C | 0.37 °C | 0.34 °C | 1.28 °C | 0.23 °C | 0.43 °C | 0.3 °C | 0.16 °C | 1.1 °C | 1.81 °C | 0.07 °C
CCCCNc1ncc(-c2ccc(CN3CCOCC3)cn2)c(NC2CCC(O)CC2)n1 (stereo not given) | 3.51 °C | 2.08 °C | 0.31 °C | -0.02 °C | 1.13 °C | 1.41 °C | 0.62 °C | 1.38 °C | 0.2 °C | 2.9 °C | -0.33 °C | 8.95 °C | 0 °C | -0.12 °C | 1.86 °C | 5.72 °C | 0.1 °C | 1.9 °C | 5.78 °C | 0.44 °C
CC(C)c1ccc2oc3nc(N)c(C(=O)O)cc3c(=O)c2c1 [Amlexanox] | 0.99 °C | 0.05 °C | 0.62 °C | -0.62 °C | 0.4 °C | -0.2 °C | 2.5 °C | -0.03 °C | 0.2 °C | 1.26 °C | 1.39 °C | 3.07 °C | 0.37 °C | 0.05 °C | 0.99 °C | 4.3 °C | 0.24 °C | 1.49 °C | 0.32 °C | -0.09 °C
Cc1ccc(NC(=O)c2ccc(CN3CCN(C)CC3)cc2)cc1Nc1nccc(-c2cccnc2)n1 [Imatinib (STI571)] | 0.68 °C | 0 °C | 1.47 °C | -0.47 °C | 0.24 °C | -0.24 °C | -0.27 °C | 1.69 °C | 0.14 °C | 0.62 °C | 1.6 °C | 0.71 °C | 0.95 °C | 0.65 °C | 0.52 °C | 0.38 °C | 0.18 °C | 1.39 °C | 1.22 °C | 0.21 °C
Cc1cc(C(=O)NOCCO)c(Nc2ccc(I)cc2F)n(C)c1=O | 0.56 °C | 0.29 °C | 0.4 °C | 0.2 °C | 0.16 °C | 0.85 °C | -0.46 °C | 0.25 °C | -0.04 °C | -0.21 °C | 1.03 °C | 0.4 °C | 0.64 °C | 0.19 °C | -0.42 °C | 0.23 °C | 0.73 °C | 0.29 °C | -0.53 °C | 0.08 °C
